# Measured values taken from paper PMC12136788.
# Changes are numbered by the printed parent chain. Whole data set: some 24,000 sequences, median “enrichment r” near 0.99, cut for the highest 2% near 3.7. The list comes from a sample in which the highest values are over-represented; it also holds similar and randomly drawn sequences.
# T1: UNK ZnF1-3 (human, UniProt Q9C0B0 31-174)
# T1 sequence: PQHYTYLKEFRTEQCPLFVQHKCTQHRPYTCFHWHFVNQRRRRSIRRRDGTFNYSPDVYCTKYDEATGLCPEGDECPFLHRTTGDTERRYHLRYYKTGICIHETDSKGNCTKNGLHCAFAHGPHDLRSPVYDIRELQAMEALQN
# B1: chr18:35731670:35731671:+_ENSMUSG00000037236_ENSMUST00000166793|perfect_dup|motif|central (ssRNA)
# RNA: GGGAGUUCUACAGUCCGACGAUCUGACCCUGUGAGUCCCUACUGAGAGAUGACUGCUGGAAUGACUUGGACAUUGUAGAACGGGCUCUUGUCUAUUUUAUAGAUUAAAAAAAAAAAUUUUUUUAAAGACGGCCAAAAAGAAAGCAACAGAGGAUUGAGCAUCA
# B2: chr16:20683585:20683586:+_ENSMUSG00000045983_ENSMUST00000044783|mus_mus|motif|central (ssRNA)
# RNA: GGGAGUUCUACAGUCCGACGAUCUAUUGCUUCUGUUAACAUCUUCAACUUGAAUAACUCUCCAAUAAACUUGAUAUUCCCGGAAGAGCGCCGCCUAGCUAUGUCCCGGGCUUCUUCUAGCUCUUCUUUCAGGCGUCCCCGUUCCAACAGAGGAUUGAGCAUCA
# B3: chr17:24706804:24706805:+_ENSMUSG00000032855_ENSMUST00000035565|mus_hu|FALSE|FALSE (ssRNA)
# RNA: GGGAGUUCUACAGUCCGACGAUCGCAGCCGGGCACGAAGGUGGCCACCAGGGCAGGGCAGACAUUCUCAAAGCGGGCGCUGACACUGCCCCCAGGCCAGCGAGCCGUGGCCGUGGCGUUGGCACCAGAGUCCACCUGGAGCACCAACAGAGGAUUGAGCAUCA
# B4: chr7:17149110:17149111:-_ENSMUSG00000058230_ENSMUST00000075845|mus_hu|FALSE|FALSE (ssRNA)
# RNA: GGGAGUUCUACAGUCCGACGAUCAAUAUCCAUGUAUACAGAUUCCUCCAGCCACUGGUAGAAAUCCUCAUUCAUAAUAAAACUACGGGCCUCUUCCCAAGGCUUUCCGGGAGUUAUGAAAGGAGAAGUCUCCAGGUUUUCUUUCAACAGAGGAUUGAGCAUCA
# B5: chr12:8504966:8504967:-_ENSMUSG00000054364_ENSMUST00000067384|mus_hu|FALSE|FALSE (ssRNA)
# RNA: GGGAGUUCUACAGUCCGACGAUCACAAGUGUGGUCAGAAUGCUACUGUCGUAUGCAAAUGACGAGUGCAUUAAGUGUCAAACAAUGAAACAAUUGUGCAAAGAAUAAAAAAACAAAUUUUAGCCUUUAAAUAAAUCAAAUAACCAACAGAGGAUUGAGCAUCA
# B6: chr5:141234466:141234467:-_ENSMUSG00000000149_ENSMUST00000000153|mus_hu|motif|central (ssRNA)
# RNA: GGGAGUUCUACAGUCCGACGAUCUAAUAAAAAAGACAAUAAGGAUUAACAGUGAAAUUAAAAUUAAAAAAUACAAAAGCCGGAGGUUCUGGAGACAAAACUGACUAGAGUCUAUGUGUAGCCAAGUUGUGAAUGACAGUUUAGCAACAGAGGAUUGAGCAUCA
# B7: chr5:141234466:141234467:-_ENSMUSG00000000149_ENSMUST00000000153|mus_hu|FALSE|FALSE (ssRNA)
# RNA: B6 RNA with G81U, G82A
# B8: 83879064_83879184_615_CDS_ENSMUSG00000030016_ENSMUST00000032088|mouse|control|control (ssRNA)
# RNA: GGGAGUUCUACAGUCCGACGAUCUGGAGUUAUAUGAGACUCAUCAUCCCACCGACUACCAUGAGGCUUCCCCUUCUUUUGUUGUGCUUCAGGAAAAUCCAAUUUUUCUUUGGUUAAUCUUGGAUCGGUUCGGUGUUGAGUUACCAACAGAGGAUUGAGCAUCA
# B9: chrX:20248820:20248821:+_ENSMUSG00000001924_ENSMUST00000001989|mus_mus|mus_mus_mus_hu_True|58_98 (ssRNA)
# RNA: GGGAGUUCUACAGUCCGACGAUCGGCGAAGUCCGUCAUCACAAAGUCAGGUUCUGCCAGUGAGGCCACCAAGGAUUUAAAACUAAUCUUCUUAGGUACUUUGACCUGACUGACGAUGCCUCCACGGAUGUAGUCGGAGAAGUUCAACAGAGGAUUGAGCAUCA
# B10: chr17:35253193:35253194:-_ENSMUSG00000024387_ENSMUST00000025246|mus_mus|FALSE|FALSE (ssRNA)
# RNA: GGGAGUUCUACAGUCCGACGAUCGGCCUUUUCUUCCUUUAUUUCAUAUUCCCACCACAGUAACAAUUCCUUUAAUUUAAACUAAAAACCAUAGACUUCCUGAAAGGGUGGCAGCAGAGGAAUGGUGGUGUCACAGACAGAGGGCAACAGAGGAUUGAGCAUCA
# B11: chr16:45382771:45382772:-_ENSMUSG00000022661_ENSMUST00000163230|mus_mus|mus_mus_mus_hu_True|1_48 (ssRNA)
# RNA: GGGAGUUCUACAGUCCGACGAUCCUGGGUCAUGUUAUAAGACAAAUGGACAGGGAGGGCAUGCUUCUCAAAAAAUGUGAGCUAUUGACUAAGACUAACAAUAUUUAUCUAGCUAUAAAAAUAAGUUAAAUGAAUAAACAUUACCAACAGAGGAUUGAGCAUCA
# B12: chr16:45382771:45382772:-_ENSMUSG00000022661_ENSMUST00000163230|mus_mus|mus_mus_mus_hu_True|18_48 (ssRNA)
# RNA: GGGAGUUCUACAGUCCGACGAUCCUGGGUCAUGUUAUAAGACAAAUGGACAGGGAGGGCAUGCUUCUCAAAAAAUGUGAGCUAUUGACUAAGACUAACAAUAUUUAUCUAGCUAUAUAAAAAUAAGAAAUGAAUAAGUUAAGACAACAGAGGAUUGAGCAUCA
# B13: chr16:45382771:45382772:-_ENSMUSG00000022661_ENSMUST00000163230|mus_mus|mus_mus_mus_hu_True|18_18 (ssRNA)
# RNA: B12 RNA with A87U
# B14: chr16:45382771:45382772:-_ENSMUSG00000022661_ENSMUST00000163230|mus_mus|mus_mus_mus_hu_True|1_18 (ssRNA)
# RNA: B11 RNA with A87U, A117U, U121A, A123U, G124A, U125A, U126G
# B15: chr16:45382771:45382772:-_ENSMUSG00000022661_ENSMUST00000163230|mus_mus|mus_mus_mus_hu_True|18_58 (ssRNA)
# RNA: B12 RNA with G80A, U84C, G86C, A87U
# B16: chr16:45382771:45382772:-_ENSMUSG00000022661_ENSMUST00000163230|mus_mus|mus_mus_mus_hu_True|18_98 (ssRNA)
# RNA: B12 RNA with A38G, A39G, A41C, A43C, A87U
# Target: T1, UNK ZnF1-3
# Test: nsRBNS (natural sequence RNA bind-n-seq); RBNS binding buffer (assumed for nsRBNS): 25 mM Tris pH 7.5, 150 mM KCl, 3 mM MgCl2, 0.01% Triton X-100, 500 ug/ml BSA, 20 U/ml SUPERase-In, 4 C; UNK is unkempt and MSI1 is Musashi-1; names of the RNAs are library labels; protein concentration not given here; high values mean tight binding
row,Binder,binding signal [enrichment R]
1,B1,3.64
2,B2,0.438
3,B3,0.934
4,B4,0.85
5,B5,2.25
6,B6,13.3
7,B7,9.17
8,B8,0.468
9,B9,0.876
10,B10,1.66
11,B11,3.57
12,B12,5.66
13,B13,5.7
14,B14,2.42
15,B15,7.97
16,B16,5.27
